The target in assay [1] is Bile acid receptor (Homo sapiens) (UniProt Q96RI1). As to the kind of experiment: OT_FXR_FXRSRC1_1440: Odyssey Thera (OT) 24-hour HEK293T Protein-Complementation Assay for Farnesoid X receptor/SRC-1 Co-activator (AID 2283384; active means hit-call score of the fitted dose curve at least 0.9, where 1 is the maximum). The essentials: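 Compounds are applied to human kidney HEK293T cells expressing bait and prey fused to reporter protein fragments; after 24 h, reconstituted reporter fluorescence is measured. Activity is fitted as signal gain over DMSO.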

Assay [2] addresses Retinoic acid receptor RXR-alpha (Homo sapiens) (UniProt P19793). As to the kind of experiment: OT_NURR1_NURR1RXRa_0480: Odyssey Thera (OT) 8-hour HEK293T Protein Complementation Assay for Nurr1/retinoid X receptor (RXR) (AID 2283385; active means hit-call score of the fitted dose curve at least 0.9, where 1 is the maximum). The essentials:
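8 h compound exposure, HEK293T; Nurr1/RXRα fragment complementation; fluorescence intensity; positive fitting direction vs DMSO baseline.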

Assay [3] shares this target. As to the kind of experiment: OT_NURR1_NURR1RXRa_1440: Odyssey Thera (OT) 24-hour HEK293T Protein Complementation Assay for Nurr1/retinoid X receptor (RXR) (AID 2283386; active means hit-call score of the fitted dose curve at least 0.9, where 1 is the maximum). The essentials:
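Interaction of Nurr1 with RXRα brings fused reporter fragments together in human HEK293T cells, restoring a functional reporter. Fluorescence intensity is measured 24 h after chemical treatment, and values are analysed in the positive direction against DMSO.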

Assay [4] addresses Peroxisome proliferator-activated receptor gamma (Homo sapiens) (UniProt P37231). As to the kind of experiment: OT_PPARg_PPARgSRC1_1440: Odyssey Thera (OT) 24-hour Protein-Complementation Assay for Peroxisome Proliferator-activated Receptor Gamma/ SRC-1 Co-activator (AID 2283388; active means hit-call score of the fitted dose curve at least 0.9, where 1 is the maximum;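 further: nuclear to cytoplasmic ratio of reconstituted Venus YFP fluorescence in fixed imaged cells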). Summed up:
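Transient HEK293T, YFP fragments 1-158/159-239 (mutant IFP1/IFP2) fused to PPARg/SRC-1; 24 h dosing; fix 4% formaldehyde, Draq5; Opera imaging 488/635 nm; N/C ratio, gain vs DMSO.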

Assay [5] in a line: CEETOX_H295R_11DCORT: CeeTox H295R High-throughput Steroidogenesis Assay for 11-Deoxycortisol (11DCORT) (AID 2283432).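 On AC50: human adrenal H295R cells prestimulated with 10 µM forskolin for 48 h; 11-deoxycortisol secreted into the medium measured by LC-MS/MS.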 To be noted: actives raise or lower the signal. The essentials:
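Adrenal carcinoma line H295R, run per OECD 456 with minor changes, was forskolin-stimulated (10 uM, 48 h) before a 48 h chemical exposure at 0.1% DMSO. Secreted 11-deoxycortisol was quantified by HPLC-MS/MS.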

Assay [6] in a line: CEETOX_H295R_OHPROG: CeeTox H295R High-throughput Steroidogenesis Assay for OH-Progesterone (OHPROG) (AID 2283435).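 On AC50: human adrenal H295R cells primed 48 h with 10 µM forskolin; 17alpha-hydroxyprogesterone secreted into medium measured by HPLC-MS/MS.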 To be noted: actives raise or lower the signal. The essentials:
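H295R, 10 uM forskolin prestim 48 h; cmpd in 0.1% DMSO 48 h; medium MTBE-extracted, HPLC-MS/MS for OH-progesterone; 7-pt std curve; bidirectional fit vs DMSO; MTT viability, chemicals diluted until viability >/=70%.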

A short description of assay [7]: CEETOX_H295R_ANDR: CeeTox H295R High-throughput Steroidogenesis Assay for Androstenedione (ANDR) (AID 2283436).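 Further: human H295R adrenal cells exposed for 48 h with androstenedione measured in medium.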 To be noted: actives raise or lower the signal. Summed up: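 Read-out is androstenedione secreted into medium, measured by tandem mass spectrometry after liquid-liquid extraction. Cells were H295R, dosed for 48 h per modified OECD 456; activity fitted in both directions relative to DMSO.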

Assay [8] in a line: CEETOX_H295R_CORTIC: CeeTox H295R High-throughput Steroidogenesis Assay for Corticosterone (CORTIC) (AID 2283437).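 Further: corticosterone secreted into medium quantified by mass spectrometry.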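 On AC50: human H295R adrenal cells prestimulated with forskolin before chemical exposure.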 To be noted: actives raise or lower the signal. Summed up:
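Corticosterone secreted into medium is measured by reverse-phase HPLC with tandem MS following liquid-liquid extraction. Cells are forskolin-stimulated (10 uM, 48 h) before 48 h test exposure; activity fitted in both directions against DMSO.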

Assay [9] is described as follows: CEETOX_H295R_CORTISOL: CeeTox H295R High-throughput Steroidogenesis Assay for Cortisol (AID 2283438).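 Further: cortisol secreted into medium quantified by LC-MS/MS.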 To be noted: actives raise or lower the signal. Summed up: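 Forskolin 10 uM 48 h prestim → test cmpd in DMSO (0.1% final) 48 h → medium MTBE-extracted → LC-MS/MS cortisol vs 7-pt std curve. Gain/loss of signal fitted vs DMSO. MTT viability in same wells.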
Assay [10] in a line: CEETOX_H295R_DOC: CeeTox H295R High-throughput Steroidogenesis Assay for DOC (AID 2283439). To be noted: actives raise or lower the signal. Summed up:
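Readout: 11-deoxycorticosterone in culture medium by reverse-phase C18 HPLC with ESI+ tandem MS after MTBE extraction. Cells: H295R, forskolin-primed (10 uM, 48 h), chemical-treated 48 h; DMSO 0.1% final. Activity fitted bidirectionally versus DMSO.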

Assay [11] is described as follows: CEETOX_H295R_ESTRADIOL: CeeTox H295R High-throughput Steroidogenesis Assay for Estradiol (AID 2283440).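 Further: estradiol secreted into medium quantified by LC-MS/MS after dansyl derivatisation.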 To be noted: actives raise or lower the signal. Summed up: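 Following OECD 456 with minor changes, H295R cells received 10 uM forskolin for 48 h and then test chemical for 48 h. Hormone output was read by HPLC-MS/MS, with cytotoxic concentrations diluted until MTT viability reached ≥70%.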

Assay [12] is described as follows: CEETOX_H295R_ESTRONE: CeeTox H295R High-throughput Steroidogenesis Assay for Estrone (AID 2283441).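 Further: estrone secreted into medium measured by LC-MS/MS after dansyl derivatization.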 To be noted: actives raise or lower the signal. The essentials: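 H295R cells prestimulated 48 h with 10 uM forskolin, then exposed 48 h to chemicals in 0.1% DMSO final; estrone in medium extracted with MTBE, dansyl-derivatized, quantified by HPLC-MS/MS; bidirectional fitting versus DMSO, viability by MTT.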

Assay [13] is described as follows: CEETOX_H295R_PROG: CeeTox H295R High-throughput Steroidogenesis Assay for Progesterone (PROG) (AID 2283442).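 On AC50: human H295R adrenal cells primed with 10 µM forskolin before dosing; progesterone secreted into medium by H295R cells measured by HPLC-MS/MS.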 To be noted: actives raise or lower the signal. Summed up: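 Adrenal H295R line, forskolin-stimulated (10 uM, 48 h) before dosing. 48 h exposure, 0.1% DMSO vehicle. Secreted progesterone by reverse-phase HPLC with ESI+ MS/MS quantification; DMSO-normalised bidirectional curve fit.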

Read-out in assay [14]: Fatty acid synthase (Homo sapiens) (UniProt P49327)
As to the kind of experiment: LTEA_HepaRG_FASN: Life Technologies and Expression Analysis (LTEA) Assay for Fatty Acid Synthase (FASN) using HepaRG (AID 2283448).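 On AC50: differentiated human HepaRG liver cells in serum-free induction medium.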 To be noted: mRNA level, 48 h; actives raise or lower the signal. The essentials: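 FASN expression changes, up or down relative to 0.5% DMSO, were measured by qRT-PCR in human HepaRG cells after 48 h treatment with chemicals at eight concentrations (half-log steps from 100 uM).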

Read-out in assay [15]: Cyclin Dependent Kinase Inhibitor 1A (CDKN1A), CDKN1A (gene 1026)
As to the kind of experiment: LTEA_HepaRG_CDKN1A: Life Technologies and Expression Analysis (LTEA) Assay for Cyclin Dependent Kinase Inhibitor 1A (CDKN1A) using HepaRG (AID 2283450). To be noted: mRNA level, 48 h; actives raise or lower the signal. Summed up:
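Cryopreserved HepaRG cells were plated and cultured 48 h, then switched to serum-free induction medium. Chemicals (eight half-log concentrations, top 100 uM, 0.5% DMSO) were applied for 48 h. Lysates underwent qRT-PCR for CDKN1A with housekeeping normalization.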

Read-out in assay [16]: Cyclin D1 (CCND1), CCND1 (gene 595)
As to the kind of experiment: LTEA_HepaRG_CCND1: Life Technologies and Expression Analysis (LTEA) Assay for Cyclin D1 (CCND1) using HepaRG (AID 2283451). To be noted: mRNA level, 48 h; actives raise or lower the signal. The essentials:
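Human liver HepaRG line; 48 h dosing, 8 conc. ≤100 uM, 0.5% DMSO; TaqMan qRT-PCR mRNA, 3 housekeeping genes; bidirectional curve fit vs DMSO.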

Read-out in assay [17]: flavin-containing dimethylaniline monooxygenases 3 (FMO3), FMO3 (gene 2328)
As to the kind of experiment: LTEA_HepaRG_FMO3: Life Technologies and Expression Analysis (LTEA) Assay for flavin-containing dimethylaniline monooxygenases 3 (FMO3) using HepaRG (AID 2283453).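 On AC50: differentiated human HepaRG liver cells in serum-free induction medium.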 To be noted: mRNA level, 48 h; actives raise or lower the signal. The essentials:
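Differentiated HepaRG cells in serum-free induction medium, exposed 48 h in duplicate to 8 half-log concentrations up to 100 uM in 0.5% DMSO. FMO3 mRNA by qRT-PCR, normalized to ACTB, GAPDH, POLR2A; bidirectional fit vs DMSO.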

Read-out in assay [18]: Cytochrome P450 (CYP1A1), CYP1A1 (gene 1543)
As to the kind of experiment: LTEA_HepaRG_CYP1A1: Life Technologies and Expression Analysis (LTEA) Assay for Cytochrome P450 (CYP1A1) using HepaRG (AID 2283454). To be noted: mRNA level, 48 h; actives raise or lower the signal. Summed up: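 Induction of CYP1A1 mRNA in a human hepatic cell line was measured 48 h after dosing, with 1 mM phenobarbital as induction positive control and 0.5% DMSO vehicle as baseline for bidirectional curve fitting.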

Read-out in assay [19]: catalase (CAT), CAT (gene 847)
Put plainly: LTEA_HepaRG_CAT: Life Technologies and Expression Analysis (LTEA) Assay for catalase (CAT) using HepaRG (AID 2283452).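 On AC50: TaqMan qRT-PCR signal normalized to ACTB GAPDH and POLR2A housekeeping genes.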 To be noted: mRNA level, 48 h; actives raise or lower the signal. Summed up: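 Expression of CAT was quantified by TaqMan qRT-PCR with ACTB/GAPDH/POLR2A normalization after 48 h chemical exposure of HepaRG. Eight-point half-log series, top 100 uM, in 0.5% DMSO; gain or loss fitted against vehicle.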

The target in assay [20] is Peroxisome proliferator-activated receptor gamma (Homo sapiens) (UniProt P37231). As to the kind of experiment: OT_PPARg_PPARgSRC1_0480: Odyssey Thera (OT) 8-hour Protein-Complementation Assay for Peroxisome Proliferator-activated Receptor Gamma / SRC-1 Co-activator (AID 2283387; active means hit-call score of the fitted dose curve at least 0.9, where 1 is the maximum;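 further: nuclear to cytoplasmic split Venus YFP fluorescence ratio reporting PPARg SRC-1 interaction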). Summed up: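 Protein-fragment complementation in HEK293T: Venus YFP halves (residues 1-158, 159-239, mutated to IFP1/IFP2) fused to PPARg/SRC-1. 8 h exposure; N/C ratio at 488 nm; DMSO negative control.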

Each structure is given as a SMILES string. Results filed as inconclusive are left out. The source made the active and inactive calls. How the source made its calls, unless noted: active means hit-call score of the fitted dose curve at least 0.9, where 1 is the maximum; inactive means score below 0.9.

Sequence of Peroxisome proliferator-activated receptor gamma (Homo sapiens) (P37231 whole entry, looked up, the tested form may be a part): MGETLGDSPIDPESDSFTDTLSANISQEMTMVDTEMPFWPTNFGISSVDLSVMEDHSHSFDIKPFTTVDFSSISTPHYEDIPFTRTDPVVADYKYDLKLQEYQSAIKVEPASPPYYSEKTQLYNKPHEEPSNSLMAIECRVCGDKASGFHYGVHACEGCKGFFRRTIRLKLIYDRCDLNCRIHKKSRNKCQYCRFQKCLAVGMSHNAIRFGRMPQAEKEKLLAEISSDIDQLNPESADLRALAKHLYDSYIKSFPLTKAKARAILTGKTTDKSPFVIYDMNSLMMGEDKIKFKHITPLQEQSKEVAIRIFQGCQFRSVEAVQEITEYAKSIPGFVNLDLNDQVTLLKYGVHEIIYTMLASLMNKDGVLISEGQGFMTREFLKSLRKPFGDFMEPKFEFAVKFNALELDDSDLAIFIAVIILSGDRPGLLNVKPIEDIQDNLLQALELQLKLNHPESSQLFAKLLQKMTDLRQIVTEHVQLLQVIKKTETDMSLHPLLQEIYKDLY
Sequence of Fatty acid synthase (Homo sapiens) (P49327 whole entry, looked up): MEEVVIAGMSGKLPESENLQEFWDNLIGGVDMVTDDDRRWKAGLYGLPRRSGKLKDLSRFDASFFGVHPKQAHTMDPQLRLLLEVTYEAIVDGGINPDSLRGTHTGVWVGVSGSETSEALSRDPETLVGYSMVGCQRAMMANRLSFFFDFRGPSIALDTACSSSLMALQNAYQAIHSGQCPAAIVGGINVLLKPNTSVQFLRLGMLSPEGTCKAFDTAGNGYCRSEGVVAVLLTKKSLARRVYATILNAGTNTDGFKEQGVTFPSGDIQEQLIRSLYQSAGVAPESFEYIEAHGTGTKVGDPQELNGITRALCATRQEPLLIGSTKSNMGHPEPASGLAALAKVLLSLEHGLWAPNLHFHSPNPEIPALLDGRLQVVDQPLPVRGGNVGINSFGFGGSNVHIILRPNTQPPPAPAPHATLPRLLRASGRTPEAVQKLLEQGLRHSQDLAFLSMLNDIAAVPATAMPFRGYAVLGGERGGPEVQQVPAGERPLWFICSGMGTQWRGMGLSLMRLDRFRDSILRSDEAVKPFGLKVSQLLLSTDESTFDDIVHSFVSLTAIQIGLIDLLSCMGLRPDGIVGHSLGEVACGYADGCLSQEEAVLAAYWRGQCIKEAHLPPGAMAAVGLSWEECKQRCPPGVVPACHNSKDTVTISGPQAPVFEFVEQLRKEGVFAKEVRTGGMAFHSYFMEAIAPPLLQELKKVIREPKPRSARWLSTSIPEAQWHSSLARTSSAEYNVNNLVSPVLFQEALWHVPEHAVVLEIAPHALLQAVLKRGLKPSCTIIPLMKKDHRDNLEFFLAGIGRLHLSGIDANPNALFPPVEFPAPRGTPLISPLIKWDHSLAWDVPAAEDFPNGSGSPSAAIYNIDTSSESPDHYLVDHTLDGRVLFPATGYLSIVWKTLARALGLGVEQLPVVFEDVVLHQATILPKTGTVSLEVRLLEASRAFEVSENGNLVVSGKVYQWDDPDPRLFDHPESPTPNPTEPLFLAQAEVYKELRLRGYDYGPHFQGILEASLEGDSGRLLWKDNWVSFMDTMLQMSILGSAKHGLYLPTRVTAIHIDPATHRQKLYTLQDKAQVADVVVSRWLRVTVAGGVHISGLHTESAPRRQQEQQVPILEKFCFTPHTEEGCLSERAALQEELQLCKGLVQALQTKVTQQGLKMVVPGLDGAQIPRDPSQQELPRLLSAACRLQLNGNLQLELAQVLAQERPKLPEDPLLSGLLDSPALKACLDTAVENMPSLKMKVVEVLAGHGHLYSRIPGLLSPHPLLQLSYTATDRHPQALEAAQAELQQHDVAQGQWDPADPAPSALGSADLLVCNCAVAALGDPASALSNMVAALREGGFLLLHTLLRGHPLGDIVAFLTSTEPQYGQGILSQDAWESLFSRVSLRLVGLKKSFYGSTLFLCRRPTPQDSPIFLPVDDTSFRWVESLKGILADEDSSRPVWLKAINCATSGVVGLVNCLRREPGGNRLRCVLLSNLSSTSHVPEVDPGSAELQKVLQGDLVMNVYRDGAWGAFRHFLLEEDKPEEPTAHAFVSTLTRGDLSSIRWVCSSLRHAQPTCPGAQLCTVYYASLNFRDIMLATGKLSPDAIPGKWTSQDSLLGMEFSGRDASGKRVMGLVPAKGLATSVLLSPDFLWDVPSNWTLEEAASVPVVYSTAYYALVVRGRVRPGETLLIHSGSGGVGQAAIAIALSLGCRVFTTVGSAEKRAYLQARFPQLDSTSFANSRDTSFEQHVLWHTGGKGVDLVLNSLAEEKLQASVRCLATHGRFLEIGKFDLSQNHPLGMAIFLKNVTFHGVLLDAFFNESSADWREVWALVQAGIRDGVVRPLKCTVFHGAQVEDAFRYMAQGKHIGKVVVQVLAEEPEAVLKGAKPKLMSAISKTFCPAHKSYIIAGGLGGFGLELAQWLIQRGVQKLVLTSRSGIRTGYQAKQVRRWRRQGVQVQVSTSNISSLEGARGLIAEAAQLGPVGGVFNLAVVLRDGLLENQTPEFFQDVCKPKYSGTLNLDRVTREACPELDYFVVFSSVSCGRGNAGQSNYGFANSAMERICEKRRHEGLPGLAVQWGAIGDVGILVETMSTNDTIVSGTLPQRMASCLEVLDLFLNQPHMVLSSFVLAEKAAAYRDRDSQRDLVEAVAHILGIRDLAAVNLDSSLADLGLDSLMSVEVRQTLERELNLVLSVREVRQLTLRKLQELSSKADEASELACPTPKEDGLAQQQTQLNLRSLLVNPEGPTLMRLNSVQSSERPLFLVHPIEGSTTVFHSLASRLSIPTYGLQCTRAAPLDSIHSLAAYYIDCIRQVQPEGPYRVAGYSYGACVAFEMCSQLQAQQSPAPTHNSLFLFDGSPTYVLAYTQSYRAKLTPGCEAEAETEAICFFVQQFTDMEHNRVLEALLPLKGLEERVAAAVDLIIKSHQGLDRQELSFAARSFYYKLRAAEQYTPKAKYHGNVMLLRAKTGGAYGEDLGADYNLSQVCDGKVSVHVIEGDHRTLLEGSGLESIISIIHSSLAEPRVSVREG
Sequence of Retinoic acid receptor RXR-alpha (Homo sapiens) (P19793 whole entry, looked up, the tested form may be a part): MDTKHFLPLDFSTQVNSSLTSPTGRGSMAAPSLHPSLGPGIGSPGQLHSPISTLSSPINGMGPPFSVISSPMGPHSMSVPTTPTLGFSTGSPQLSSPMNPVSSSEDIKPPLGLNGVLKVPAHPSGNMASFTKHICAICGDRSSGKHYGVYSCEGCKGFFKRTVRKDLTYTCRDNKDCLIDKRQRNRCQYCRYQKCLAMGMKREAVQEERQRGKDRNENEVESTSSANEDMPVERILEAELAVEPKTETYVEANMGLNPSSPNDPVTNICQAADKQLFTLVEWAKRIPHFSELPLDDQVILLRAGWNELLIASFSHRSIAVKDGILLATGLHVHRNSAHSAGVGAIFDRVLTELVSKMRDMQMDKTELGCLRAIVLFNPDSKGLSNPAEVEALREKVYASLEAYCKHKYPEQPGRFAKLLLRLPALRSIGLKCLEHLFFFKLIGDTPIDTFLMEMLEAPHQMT
Sequence of Bile acid receptor (Homo sapiens) (Q96RI1 whole entry, looked up, the tested form may be a part): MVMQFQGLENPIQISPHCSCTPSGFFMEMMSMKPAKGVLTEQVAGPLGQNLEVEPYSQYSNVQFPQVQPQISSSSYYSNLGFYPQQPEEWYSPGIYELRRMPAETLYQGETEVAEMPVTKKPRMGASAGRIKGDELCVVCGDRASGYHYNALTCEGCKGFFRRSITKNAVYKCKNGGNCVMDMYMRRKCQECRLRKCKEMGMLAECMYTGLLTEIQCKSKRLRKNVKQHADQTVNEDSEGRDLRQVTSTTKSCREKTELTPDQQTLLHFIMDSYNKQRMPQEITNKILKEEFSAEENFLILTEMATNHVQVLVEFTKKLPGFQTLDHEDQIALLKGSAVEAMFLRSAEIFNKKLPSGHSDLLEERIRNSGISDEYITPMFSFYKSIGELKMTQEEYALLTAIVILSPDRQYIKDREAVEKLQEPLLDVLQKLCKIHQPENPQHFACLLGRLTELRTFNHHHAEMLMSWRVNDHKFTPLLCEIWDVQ

What is called AC50 is the concentration giving half of the maximal activity seen. Take `COc1cc([N+](=O)[O-])ccc1N`: the AC50 in assay [1] is 28 µM (active); in assay [6], 15.1 µM (active); in [10], 23.8 µM (active); in assay [13] it was 24.2 µM (active). The compound was called inactive in assay [2], in assay [3], in assay [4], in assay [5], in assay [7] and in [8]. Besides, the compound was classed as inactive in [9], in assay [11] and in [12].

As for `O=C1OC2(c3ccccc31)c1cc(I)c(O)c(I)c1Oc1c2cc(I)c(O)c1I`, the call in assay [2] was inactive.

On to `CCCCCCCCCCCCOS(=O)(=O)O`, for which the AC50 in assay [14] was 80.7 µM (active); in [17], 85.6 µM (active); in assay [18], 61.6 µM (active). The compound was called inactive in assay [15] and in assay [16].

Regarding `Cc1cc(Cc2cc(C)cc(C(C)(C)C)c2O)c(O)c(C(C)(C)C)c1`, in assay [4], the call was inactive.

For the compound `O=C(c1ccccc1)c1ccccc1`, the outcome in [2], in assay [3], in [14], in [15], in [16] and in [19] was inactive. Besides, the result in assay [17] was inactive.

With `CC(C)c1c(C(=O)Nc2ccccc2)c(-c2ccccc2)c(-c2ccc(F)cc2)n1CC[C@@H](O)C[C@@H](O)CC(=O)O`, the compound was called inactive in assay [20] and in assay [4].

For the compound `Cc1ccc(C)c(S(=O)(=O)O)c1`, the call in [2], in assay [20] and in assay [4] was inactive.

`CC(C)CCOCCC(C)C`: the compound was called inactive in assay [5], in assay [6], in assay [7], in assay [8], in [9] and in assay [10]. For the same compound, the result in assay [11], in [12] and in assay [13] was inactive.

For the compound `NC(=NCCCCCCN=C(N)/N=C(\N)Nc1ccc(Cl)cc1)/N=C(\N)Nc1ccc(Cl)cc1`, the call in assay [20] and in [4] was inactive.

Consider `CC(C)[C@@H]1CC[C@@H](C)C[C@H]1O`, for which the call in assay [3], in assay [20] and in [4] was inactive.

In the case of `Cc1ccc(S(=O)(=O)O)cc1`, the call in [3] was inactive.

Turning to `CCCCCc1ccc(O)cc1`, the result in [5], in assay [6], in assay [9], in assay [10], in assay [11] and in assay [12] was inactive. In assay [13], the outcome was inactive. The AC50 in [7] is 50 µM (active); in assay [8], 21.9 µM (active).

`CS(=O)(=O)c1ccc([C@@H](CC2CCCC2)C(=O)Nc2cnccn2)cc1Cl`: the result in [2] and in assay [16] was inactive. Further, the AC50 is 50 µM (active) in assay [14], 50 µM (active) in [15], 83.3 µM (active) in assay [19] and 78.6 µM (active) in assay [17].

Regarding `CCc1ccccc1O`, the outcome in assay [20] and in [4] was inactive.

As for `Oc1cc2ccccc2cc1O`, the compound was called inactive in [5], in [6], in assay [7], in assay [8], in [9] and in assay [10]. Moreover, the outcome in assay [11], in assay [12] and in [13] was inactive.

As to `CC(C)(c1ccc(Oc2ccc(N)cc2)cc1)c1ccc(Oc2ccc(N)cc2)cc1`, the AC50 in assay [5] was 0.249 µM (active); in assay [6], 0.235 µM (active); in [7] it was 0.234 µM (active); in [8], 0.229 µM (active); in [9], 0.401 µM (active); in [10] it was 0.2 µM (active). Also, in assay [13], the AC50 was 0.134 µM (active). Also, the outcome in assay [11] and in [12] was inactive.

Take `CC(O)COc1ccccc1` (stereo not given): the compound was classed as inactive in assay [3], in [20] and in [4].

(Values after PubChem BioAssay (EPA / NIEHS).)
